DT40 TDP1 no CPT: qHTS for Inhibitors of human tyrosyl-DNA phosphodiesterase 1 (TDP1): qHTS in cells in absence of CPT | DT40 Tdp1-/- hTDP1 cells, no CPT, ATP luminescence, 48 h | actives 15% (n = 420,000) | Potency, µM (highest dose often 46.2 µM), most hits filed as inhibitors; note: nearly all actives have a fitted effect of over 55% in size
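No-CPT arm: Tdp1-/-;hTDP1 DT40 cells (400/well) plus compounds, incubated ≥48 hr at 37 °C. Readout CellTiter-Glo luminescence.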
KB-3-1 tox: kills parental KB-3-1 adenocarcinoma cells | KB-3-1 viability, CellTiter-Glo ATP luminescence, 72 h | AID 1347075 | Potency, µM (highest dose often 46.1 µM), actives largely listed as cytotoxic | actives 1.4% (n = 400,000); note: nearly all actives have a fitted effect of over 60% in size
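Cells are dispensed, compounds pinned in, plates held at 37 °C for 72 h, then CellTiter-Glo is added and luminescence read after 10 minutes. Cell line: parental KB-3-1 in phenol-red-free DMEM, 10% FBS.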
HT1080NT lethal: kills 2HG-producing HT-1080-NT fibrosarcoma cells | HT-1080-NT fibrosarcoma viability, CellTiter-Glo ATP luminescence, 48 h | Potency, µM (series often up to 46.1 µM), most hits filed as cytotoxic | AID 686970 | actives 1.6% (n = 360,000);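 note: NT is the 2HG producing partner of a matched IDH1 knockdown line; nearly all actives have a fitted effect of over 55% in size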
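Toxicity toward the 2HG-producing NT line was scored as %Activity, normalised to DMSO and no-cell wells, from CellTiter-Glo luminescence after 48 hours' treatment.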
KB-V1 cytotox: KB-V1 MDR subline cytotoxicity | Potency, µM (titrated, usually from 46.1 µM), hits mostly cytotoxic | AID 1347076 | actives 3.4% (n = 400,000) | KB-V1 MDR cells viability, CellTiter-Glo, 72 h; note: nearly all actives have a fitted effect of over 60% in size
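Cytotoxicity toward P-gp-expressing KB-V1 cells was determined as loss of CellTiter-Glo luminescence after 72 h at 37 degrees C. Compounds were tested in quantitative HTS format across a concentration range, with curves fitted to normalized data.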
HT1080 IDH1KD tx: toxicity to HT-1080 IDH1 knockdown cells (counter line); Potency, µM (highest dose often 46.1 µM), hits mostly cytotoxic; HT-1080 IDH1 knockdown viability, ATP luminescence, 48 h; actives 2% (n = 360,000); AID 686971
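Viability of IDH1-knockdown HT-1080 fibrosarcoma cells was assessed by CellTiter-Glo after 48 h at 37 °C with titrated compound; concentration-effect curves were classified by fit quality and response size.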
TDP1 cell CPT: growth inhibition of DT40 Tdp1-/-;hTDP1 cells with camptothecin (screen for TDP1 inhibitors). Potency, µM (titrated, usually from 46.2 µM), actives largely listed as inhibitors. actives 12% (n = 420,000). chicken DT40 Tdp1-/-;hTDP1 cells + 20 nM CPT, ATP luminescence, 48 h; note: nearly all actives have a fitted effect of over 55% in size
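Chicken DT40 Tdp1-/- cells complemented with human TDP1, 400 cells/well, exposed to compounds plus 20 nM camptothecin for at least 48 h at 37 C; viability read as ATP content by CellTiter-Glo luminescence.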
Each line names hits and unclear results; the compound was inactive in the other large screens; ! = a repeat was not active. Compounds with a hit are over-represented: about 19% of the library has one in this group of screens. Calls come from the whole dose curve; as a rule, active = well fitted curve in the direction sought with a large enough effect; inconclusive = small, poorly fitted or top-dose-only effect, or another doubt; inactive = no such curve, though single readings can be large; an effect the other way counts as inactive or inconclusive.

COc1cccc(CC(=O)NCC2Cc3cc(Cl)cc(-c4ncccn4)c3O2)c1 (centres undefined)	TDP1 cell CPT inconclusive (no result: KB-3-1 tox, HT1080NT lethal, KB-V1 cytotox, HT1080 IDH1KD tx)
Cc1ccc(C)c(NC(=O)c2cc(-c3cc(C)ccc3O)n[nH]2)c1	DT40 TDP1 no CPT inconclusive, HT1080NT lethal 33µM, HT1080 IDH1KD tx inconclusive, TDP1 cell CPT inconclusive
COC(=O)CSC1=C(C#N)C(=O)NC(c2ccccc2)S1 (centres undefined)	DT40 TDP1 no CPT 2.1µM, KB-3-1 tox inconclusive, KB-V1 cytotox inconclusive, TDP1 cell CPT 2.6µM
COc1cc(NC(=O)C2CC(c3ccc(Cl)cc3)=NO2)cc(OC)c1OC (centres undefined)	DT40 TDP1 no CPT inconclusive
Cc1ccc(NC2=CC(c3ccccc3F)N(c3ccc(C)cc3)C2=O)cc1 (centres undefined)	DT40 TDP1 no CPT inconclusive (no result: HT1080NT lethal, HT1080 IDH1KD tx)
N#CC(c1ccccc1O)N1N=C(c2ccccc2)CC1c1ccccc1 (centres undefined)	DT40 TDP1 no CPT 10µM, TDP1 cell CPT 18µM
CCOc1ccc(S(=O)(=O)N2CCN(C(=S)NCc3ccccc3)CC2)cc1	DT40 TDP1 no CPT inconclusive, KB-V1 cytotox 18µM, TDP1 cell CPT 21µM
O=Cc1ccccc1Oc1ccccc1	DT40 TDP1 no CPT 11.6µM, KB-V1 cytotox inconclusive, TDP1 cell CPT inconclusive
COc1ccc([N+](=O)[O-])cc1NC(=O)C1C2C=CC(C2)C1C(=O)O (centres undefined)	none
Cn1c(=O)c2[nH]c(CNCc3ccccc3Cl)nc2n(C)c1=O	DT40 TDP1 no CPT 3.3µM, TDP1 cell CPT 3.7µM
O=C(CSc1nnc(-c2ccccc2)o1)c1ccc2c(c1)OCCO2	DT40 TDP1 no CPT inconclusive, TDP1 cell CPT 16.4µM
CSCCC(NC(=O)c1ccccc1)C(=O)NCCCn1nc(C)cc1C (centres undefined)	none
CN(C1CCCCC1)S(=O)(=O)c1ccc(NC(=O)Cn2nc(-c3ccc(F)cc3)ccc2=O)cc1	DT40 TDP1 no CPT 21µM, KB-V1 cytotox inconclusive, TDP1 cell CPT inconclusive
O=C(O)c1ccc(/C=N/NC(=S)NCCN2CCOCC2)cc1	none
CCc1nc2ccc(C(=O)N(C)CCCN(C)C)cn2c1N(CC)CCOC	none
NS(=O)(=O)c1cc(C(=O)NCC2CCCCC2)ccc1Cl	DT40 TDP1 no CPT inconclusive
OC(COCc1ccc(Cl)cc1)CN1CCN(CC(O)COCc2ccc(Cl)cc2)CC1 (centres undefined)	DT40 TDP1 no CPT 15µM, KB-3-1 tox inconclusive, HT1080NT lethal inconclusive, KB-V1 cytotox inconclusive, HT1080 IDH1KD tx inconclusive, TDP1 cell CPT 18µM
O=c1[nH]c(CSc2nnnn2-c2ccc(Cl)cc2)nc2ccccc12	DT40 TDP1 no CPT inconclusive
COc1ccccc1NCC(=O)NC(=O)NC1CCCCC1	DT40 TDP1 no CPT inconclusive, TDP1 cell CPT inconclusive
c1cncc(-c2nnc3sc(-c4ccco4)nn23)c1	HT1080NT lethal inconclusive
COc1ccc(S(=O)(=O)N(CCc2ccccc2)CC(=O)NCc2ccccc2)cc1OC	DT40 TDP1 no CPT inconclusive, KB-3-1 tox inconclusive, KB-V1 cytotox inconclusive, TDP1 cell CPT 16.4µM (no result: HT1080NT lethal, HT1080 IDH1KD tx)
COc1cccc(-c2csc(-c3c(N)c(C(=O)c4ccccc4)n4ccccc34)n2)c1	DT40 TDP1 no CPT 16.4µM, TDP1 cell CPT inconclusive (no result: HT1080NT lethal, HT1080 IDH1KD tx)
COc1ccc(C(=O)N2CCNC(=O)C2CC(=O)Nc2cc(Cl)ccc2OC)cc1 (centres undefined)	none
O=C(NCc1ccccc1)C(c1ccncc1)n1c(=O)c(-c2cc3ccccc3[nH]2)nc2ccccc21 (centres undefined)	DT40 TDP1 no CPT inconclusive, HT1080NT lethal inconclusive, KB-V1 cytotox inconclusive, HT1080 IDH1KD tx inconclusive, TDP1 cell CPT inconclusive
Cc1cc(-c2nnc(SCC(=O)c3ccc4c(c3)OCCO4)o2)no1	none
O=C(C1CCCN(S(=O)(=O)c2ccc(F)cc2)C1)N1CCCC1 (centres undefined)	none
Cc1ccc(C)c(Sc2ccc(NC(=O)CCl)cc2)c1	DT40 TDP1 no CPT 18µM, KB-3-1 tox 21µM, KB-V1 cytotox inconclusive, TDP1 cell CPT 16µM
C=CC[n+]1c(/C=C/c2ccc(OC(C)=O)c(OC)c2)ccc2ccccc21	DT40 TDP1 no CPT 12µM, KB-3-1 tox inconclusive, HT1080NT lethal inconclusive, HT1080 IDH1KD tx inconclusive, TDP1 cell CPT 7.3µM
Cc1cccc(NC2=NC(C)(C)N=C(N)N2)c1	DT40 TDP1 no CPT 0.16µM, KB-3-1 tox 1.6µM, HT1080NT lethal 0.33µM, HT1080 IDH1KD tx 0.16µM, TDP1 cell CPT 0.46µM
c1coc(CNc2c3c(nc4ncnn24)CCCC3)c1	TDP1 cell CPT inconclusive
COc1ccc(NC(=O)C2Cc3c(-c4ccccc4)ccnc3O2)cc1OC (centres undefined)	DT40 TDP1 no CPT 4.6µM, KB-3-1 tox 16µM, KB-V1 cytotox inconclusive, HT1080 IDH1KD tx inconclusive, TDP1 cell CPT inconclusive
O=C(CCS(=O)(=O)c1ccccc1)N(Cc1cccnc1)c1nc2ccc(Cl)cc2s1	DT40 TDP1 no CPT 13µM, TDP1 cell CPT 5.8µM (no result: KB-3-1 tox, HT1080NT lethal, KB-V1 cytotox, HT1080 IDH1KD tx)
COC(=O)c1ccc(OCC2c3cc(OC)c(OC)cc3CCN2C(=O)c2cccc(C)c2)cc1 (centres undefined)	DT40 TDP1 no CPT 16.4µM, TDP1 cell CPT 20.6µM (no result: HT1080NT lethal, HT1080 IDH1KD tx)
CCc1ccc(NC(=O)C2CCCN(S(C)(=O)=O)C2)cc1 (centres undefined)	DT40 TDP1 no CPT inconclusive, TDP1 cell CPT inconclusive
COc1ccc(C2=NC(C(F)(F)F)(C(F)(F)F)c3c(n(C)c(=O)n(C)c3=O)N2)cc1	DT40 TDP1 no CPT 18µM, KB-3-1 tox inconclusive, KB-V1 cytotox inconclusive, TDP1 cell CPT 15µM
Cn1c(C(=O)OCC(=O)NCCc2ccccc2)cc2sccc21	HT1080NT lethal inconclusive
CCCCCCCCCCCCCCCC[n+]1cccc(C(=O)N(CC)CC)c1	DT40 TDP1 no CPT 2.59µM, KB-3-1 tox 13µM!, HT1080NT lethal inconclusive, HT1080 IDH1KD tx 20.6µM!, TDP1 cell CPT 2.91µM
COc1cc2c(cc1OC)CN(c1nc(CN3CCOCC3)nc3sc4c(c13)CCC(C)C4)CC2 (centres undefined)	DT40 TDP1 no CPT 15µM, KB-3-1 tox inconclusive, HT1080NT lethal inconclusive, HT1080 IDH1KD tx inconclusive, TDP1 cell CPT 12µM
O=C(CSc1ncccn1)N/N=C/c1cccc([N+](=O)[O-])c1	KB-3-1 tox inconclusive, KB-V1 cytotox inconclusive
CCOC(=O)c1c(C)oc2ncnc(Nc3cc(C)cc(C)c3)c12	none (no result: HT1080NT lethal, HT1080 IDH1KD tx)
Cc1ccc(NC(=O)COC(=O)c2ccccc2OCC(=O)Nc2ccc(Br)cc2)c(C)c1	DT40 TDP1 no CPT inconclusive, TDP1 cell CPT inconclusive (no result: HT1080NT lethal, HT1080 IDH1KD tx)
